ATXN2 expr inh = inhibitors of ATXN2 expression | Potency, µM (top dose mostly 57 µM), for inactives: at the highest dose activity change, negative = inhibition, usual class: inhibitors | HEK-293 ATXN2-luciferase reporter, luminescence, 24 h | 0.72% of 360,000 active | AID 1745845; further: on the % scale 0 is the no-effect control and ±100 the full control effect; nearly all actives have a fitted effect of over 55% in size
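qHTS (up to 57 uM final) was run with 24 h compound exposure of reporter cells at 37 °C. Each well was multiplexed: SteadyGlo luminescence measured ATXN2-luciferase expression after a fluorogenic Gly-Phe-AFC viability readout (25 uM final).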
RORg inh = blocks mouse ROR gamma transcriptional activity | 5.4% of 310,000 active | Potency, µM (top dose mostly 53.6 µM), without a hit: at the top dose activity change, negative = inhibition, actives largely listed as inhibitors | Drosophila S2 Gal4-RORgamma UAS-luciferase reporter, 20 h; further: on the % scale 0 is the no-effect control and ±100 the full control effect; nearly all actives have a fitted effect of over 60% in size
Target sequence (P51450 whole entry, looked up, the tested form may be a part): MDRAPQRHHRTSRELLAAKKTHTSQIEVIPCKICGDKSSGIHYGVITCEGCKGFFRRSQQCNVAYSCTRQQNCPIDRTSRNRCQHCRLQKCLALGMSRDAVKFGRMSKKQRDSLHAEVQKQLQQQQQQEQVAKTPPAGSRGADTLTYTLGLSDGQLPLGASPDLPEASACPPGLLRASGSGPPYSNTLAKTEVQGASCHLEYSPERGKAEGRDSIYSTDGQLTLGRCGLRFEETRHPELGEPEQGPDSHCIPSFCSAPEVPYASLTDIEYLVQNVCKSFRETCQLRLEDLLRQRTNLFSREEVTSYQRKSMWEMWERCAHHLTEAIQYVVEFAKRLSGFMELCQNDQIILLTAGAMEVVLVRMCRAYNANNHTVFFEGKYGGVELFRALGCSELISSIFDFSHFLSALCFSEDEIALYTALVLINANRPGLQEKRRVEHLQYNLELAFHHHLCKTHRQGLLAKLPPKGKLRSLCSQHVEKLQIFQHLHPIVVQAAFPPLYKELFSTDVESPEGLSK
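Stable Schneider cell line, Gal4 DNA-binding domain fused to ROR gamma, UAS-luciferase. Cmpd 1 hr RT → CuSO4 700 uM final → 20 hr RT → luciferase reagent 10 min → luminescence.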
ATXN viability = reduces viability in counter-screen for ATXN expression inhibitors. 0.49% of 400,000 active. AID 651635. S2 cells (HEK-293 line with an ATXN2-luciferase reporter) viability, CellTiter-Fluor protease fluorescence, 24 h. Potency, µM (series often up to 56.7 µM), hits mostly cytotoxic; further: nearly all actives have a fitted effect of over 40% in size
TGFb SMAD3 inh = blocks TGF-b signaling | HepG2 CAGA-GFP TGF-b/SMAD3 reporter, GFP fluorescence, 18 h; TGF-beta stimulated, 500 pg/mL final | Potency, µM (titrated, usually from 46.1 µM), for inactives: top-dose activity, negative = inhibition, most hits filed as inhibitors | 1.2% of 410,000 active | AID 588855; further: on the % scale 0 is the no-effect control and ±100 the full control effect; nearly all actives have a fitted effect of over 65% in size
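Smad-responsive CAGA-GFP expression was quantified in HEPG2 cells exposed to compounds and 500 pg/mL final TGF-beta for 18 h at 37 degrees C; unstimulated wells defined full inhibition.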
HepG2 tox = kills HepG2 cells in TGF-b inhibitor counter-screen. HepG2 CAGA-GFP viability, ATP luminescence, 18 h. Potency, µM (series often up to 46.1 µM), for the others: at the top dose activity change, negative = cytotoxicity, actives largely listed as cytotoxic. 0.76% of 410,000 active. AID 588856
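CellTiter-Glo luminescence gave cytotoxicity after 18 hours at 37 degrees C. The cells were HepG2 CAGA-GFP in 1% FBS DMEM, stimulated with 500 pg/mL TGF-beta after compound addition. %Activity was normalised to no-cell wells (complete cell-killing) and DMSO (no toxicity), and curves were fitted and classified.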
Gal4-VP16 FLuc = Gal4-VP16 reporter inhibition counter-screen; Drosophila S2 Gal4-VP16 UAS-luciferase, luminescence, 20 h; Potency, µM (top dose mostly 53.6 µM), without a hit: at the top dose activity, negative = inhibition, most hits filed as inhibitors; 3.5% of 310,000 active;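 further: Gal4-VP16 expression switched on by copper sulfate through the metallothionein promoter; on the % scale 0 is the no-effect control and ±100 the full control effect; nearly all actives have a fitted effect of over 50% in size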
Numbers without * were called inactive; ! = not confirmed by another sample. An excerpt weighted towards active compounds, which were near 6.3% of everything screened. The call rests on the fitted dose curve; in most records, active means well fitted curve in the direction sought with a large enough effect; inconclusive means small, poorly fitted or top-dose-only effect, or another doubt; inactive means no such curve, though single readings can be large; an effect the other way counts as inactive or inconclusive. Potency means the concentration at half of the fitted maximal effect.

What do the screens show for `Cc1cccc(NC(=O)c2ccc([N+](=O)[O-])s2)c1C`?
ATXN2 expr inh: -39%; RORg inh: -34%; ATXN viability: inconclusive; TGFb SMAD3 inh: 11µM*; HepG2 tox: 14µM*; Gal4-VP16 FLuc: inconclusive

Results for Cc1csc(NC(=O)c2sc3nc4c(c(C(F)(F)F)c3c2N)CCC4)n1 ?
ATXN2 expr inh: 0.097µM*

What do the screens show for `COC(=O)[C@@H]1C[C@@H]2CC[C@@H](O)C[C@@H]2N1Cc1ccc(N2CCOCC2)cc1`?
RORg inh: -8%; Gal4-VP16 FLuc: 1%

How did CCOC(=O)c1c(NC(=S)Nc2ccc(OC)cc2)sc2c1CCC2 do in these assays?
ATXN2 expr inh: -9%; RORg inh: inconclusive; ATXN viability: inactive; TGFb SMAD3 inh: -19%; HepG2 tox: -21%; Gal4-VP16 FLuc: -4%

What do the screens show for `CCOc1ccc(-c2cc(C(=O)NCCCN3CCN(CC)CC3)c3ccccc3n2)cc1`?
ATXN2 expr inh: -1%; RORg inh: 6%; ATXN viability: inconclusive; TGFb SMAD3 inh: 29%; HepG2 tox: 20µM*; Gal4-VP16 FLuc: -13%

How did Cc1n[nH]c(=S)n1-c1ccccc1 do in these assays?
ATXN2 expr inh: 11%; RORg inh: inconclusive; ATXN viability: inactive; TGFb SMAD3 inh: 8%; HepG2 tox: 4%; Gal4-VP16 FLuc: -20%

Results for Nc1sc(-c2ccccc2)cc1-c1n[nH]c(=S)n1C1CCCCC1 ?
ATXN2 expr inh: -12%; RORg inh: 2.2µM*; ATXN viability: inactive; TGFb SMAD3 inh: inconclusive; HepG2 tox: -63%; Gal4-VP16 FLuc: inconclusive

Results for CN1CCN(C(=S)NC(=O)/C=C/c2cccc3ccccc23)CC1 ?
ATXN2 expr inh: -2%; RORg inh: 1µM*; ATXN viability: inactive; TGFb SMAD3 inh: -23%; HepG2 tox: -33%; Gal4-VP16 FLuc: 3.2µM*

What do the screens show for `Cc1c(Cl)cccc1NC(=S)N1CCCN(Cc2ccc(F)cc2)C1`?
ATXN2 expr inh: 0%; RORg inh: 16µM*; ATXN viability: inactive; TGFb SMAD3 inh: inconclusive; HepG2 tox: -4%; Gal4-VP16 FLuc: inconclusive

Results for CSc1ccc(Cl)c(C(=O)Nc2ccc(Cl)cn2)c1 ?
ATXN2 expr inh: -6%; RORg inh: -8%; ATXN viability: inactive; TGFb SMAD3 inh: -20%; HepG2 tox: 2%; Gal4-VP16 FLuc: -8%

How did Cc1cccc(Nc2nc(-c3ccc(O)c(O)c3)cs2)n1 do in these assays?
ATXN2 expr inh: 76%; RORg inh: 4.5µM*; ATXN viability: inconclusive; TGFb SMAD3 inh: inconclusive; HepG2 tox: -33%; Gal4-VP16 FLuc: 5.6µM*

How did NC(=O)COC(=O)c1ccccc1OCC(=O)Nc1ccc(Br)cc1 do in these assays?
TGFb SMAD3 inh: -19%; HepG2 tox: 1%

What do the screens show for `O=C(Nc1ccccc1OC(F)F)c1ccc(N2CCCC2=O)cc1`?
ATXN viability: inactive; TGFb SMAD3 inh: -2%; HepG2 tox: -12%

How did Cc1cc(C)c(Cn2c(=O)n(CCC(=O)NCc3ccc4c(c3)OCO4)c(=O)c3ccccc32)c(C)c1 do in these assays?
ATXN2 expr inh: 7%; ATXN viability: inconclusive; TGFb SMAD3 inh: -1%; HepG2 tox: 3%

What do the screens show for `CC1CN(C(=S)Nc2ccc(SC(F)F)cc2)CC(C)O1` (centres undefined)?
ATXN2 expr inh: 2%; RORg inh: 11µM*; ATXN viability: inconclusive; TGFb SMAD3 inh: 1%; HepG2 tox: -5%; Gal4-VP16 FLuc: -8%

What do the screens show for `COc1ccccc1S(=O)(=O)c1ccccc1[N+](=O)[O-]`?
ATXN2 expr inh: -2%; RORg inh: 28%; ATXN viability: inactive; TGFb SMAD3 inh: inconclusive; HepG2 tox: 0%; Gal4-VP16 FLuc: -3%

How did Cc1ccc2nc(NC(=O)c3ccc4c(c3)OCO4)sc2c1 do in these assays?
ATXN2 expr inh: 2%; RORg inh: 7.9µM*; ATXN viability: inactive; TGFb SMAD3 inh: 1%; HepG2 tox: -8%; Gal4-VP16 FLuc: inconclusive

Screens as filed in PubChem.
